# Molecular target: JMJD8
# Assay: pooled miR-30 sensor sort-seq; sequence = guide strand
# Conditions: shRNA
# Also: reference of the scale not given here.
row,Sequence,sensor-assay potency score (higher = more potent)
1,TATCTGTGTAATAAAATCCGTG,-0.911
2,TAGCATGCCACCAGCGGTCGGG,-0.51
3,TTGTGGTAGGAGTAGGTGTTGG,-1.22
4,TACAGCACCTCACCAGCCCGGA,-0.942
5,TAGGAGTAGGTGTTGGCGGTGC,0.392
6,TATACATAGTTTATGTTCCTGG,-0.256
7,TTTGTGGTAGGAGTAGGTGTTG,-1.04
8,TACGACCGTAGATCACTTCTGA,0.324
9,TTATTGACGCATTCATCTCTGA,-0.0992
10,TAGATCACTTCTGAGTACCCGG,-0.223
11,TTGAGCGTAGCATGCCACCAGC,-0.983
12,TACTGCTGCACGAACTCCGCGT,-0.255

# Molecular target: JOSD1
# Assay: as above
# Conditions: shRNA
row,Sequence,sensor-assay potency score (higher = more potent)
1,TTCCTGAGCTCGCTCTCGCCTC,-1.09
2,TACCTCTTCTGGTACCACCAGC,-0.788
3,TAGAAACTTCCTGAGCTCGCTC,0.337
4,TCGAACACAGATCCAGTGCTGC,-0.708
5,TGATGTTTTAGAAACTTCCTGA,0.299
